Screen size: about 5,500 compounds; about 2,000 (36%) were called active. Inconclusive results (about 18%) are left out. Cut-off read from the data, not from the text of the source: active = normalized growth mostly below about 0.91 (no sharp cut-off); inconclusive = no clear call, values can overlap the other calls; inactive = mostly above about 0.92. The list shows a part of the results.
Experiment: chemical genetic growth profiling, strain panel (AID 1159580);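 note: tested at 20 µM; growth read once vehicle control cultures reached saturation at 30 °C; 1 = growth at the plate median or of vehicle wells; lower values mean less growth of the strain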
Details: growth OD

Measured: normalized growth

CC(=O)Oc1cc(OC(C)=O)c2c(=O)c(-c3ccccc3)coc2c1
inactive: S. cerevisiae deletion strains, locus YAL013W, strain DEP1, stronger effect = lower value 0.995 | S. cerevisiae deletion strains, locus YBR021W, strain FUR4, stronger effect = lower value 0.978 | S. cerevisiae deletion strains, locus YBR229C, strain ROT2, stronger effect = lower value 1 | S. cerevisiae deletion strains, locus YCL029C, strain bik1, stronger effect = lower value 1 | S. cerevisiae deletion strains, locus YDL035C, strain GPR1, stronger effect = lower value 0.997 | S. cerevisiae deletion strains, locus YDL074C, strain BRE1, stronger effect = lower value 0.989 | S. cerevisiae deletion strains, locus YDL101C, strain DUN1, stronger effect = lower value 1.01 | S. cerevisiae deletion strains, locus YDL134C, strain PPH21, stronger effect = lower value 1.01 | S. cerevisiae deletion strains, locus YDL185W, strain tfp1, stronger effect = lower value 0.998 | S. cerevisiae deletion strains, locus YDL192W, strain arf1, stronger effect = lower value 0.993 | S. cerevisiae deletion strains, locus YDR101C, strain arx1, stronger effect = lower value 0.982 | S. cerevisiae deletion strains, locus YDR150W, strain NUM1, stronger effect = lower value 1.02 | S. cerevisiae deletion strains, locus YDR162C, strain NBP2, stronger effect = lower value 1.01 | S. cerevisiae deletion strains, locus YDR318W, strain mcm21, stronger effect = lower value 0.982 | S. cerevisiae deletion strains, locus YDR388W, stronger effect = lower value 1 | S. cerevisiae deletion strains, locus YDR502C, strain sam2, stronger effect = lower value 0.978 | S. cerevisiae deletion strains, locus YEL061C, strain CIN8, stronger effect = lower value 1.01 | S. cerevisiae deletion strains, locus YER110C, stronger effect = lower value 0.992 | S. cerevisiae deletion strains, locus YER155C, strain BEM2, stronger effect = lower value 1.01 | S. cerevisiae deletion strains, locus YER167W, strain BCK2, stronger effect = lower value 1.02 | S. cerevisiae deletion strains, locus YGL078C, strain dbp3, stronger effect = lower value 0.991 | S. cerevisiae deletion strains, locus YGL086W, strain mad1, stronger effect = lower value 1 | S. cerevisiae deletion strains, locus YGL248W, strain PDE1, stronger effect = lower value 1.01 | S. cerevisiae deletion strains, locus YGR078C, strain PAC10, stronger effect = lower value 1 | S. cerevisiae deletion strains, locus YGR135W, strain pre9, stronger effect = lower value 0.985 | S. cerevisiae deletion strains, locus YGR229C, strain SMI1, stronger effect = lower value 1.02 | S. cerevisiae deletion strains, locus YGR252W, strain gcn5, stronger effect = lower value 0.888 | S. cerevisiae deletion strains, locus YHR030C, strain SLT2, stronger effect = lower value 1.01 | S. cerevisiae deletion strains, locus YHR079C, strain IRE1 (second series), stronger effect = lower value 0.98 | S. cerevisiae deletion strains, locus YHR094C, strain hxt1, stronger effect = lower value 0.988 | S. cerevisiae deletion strains, locus YHR129C, strain ARP1, stronger effect = lower value 1 | S. cerevisiae deletion strains, locus YHR200W, strain rpn10, stronger effect = lower value 1 | S. cerevisiae deletion strains, locus YIL066C, strain RNR3, stronger effect = lower value 1.02 | S. cerevisiae deletion strains, locus YIL073C, strain SPO22, stronger effect = lower value 1 | S. cerevisiae deletion strains, locus YIL125W, strain kgd1, stronger effect = lower value 0.992 | S. cerevisiae deletion strains, locus YIR030C, strain dcg1, stronger effect = lower value 1 | S. cerevisiae deletion strains, locus YJL095W, strain BCK1, stronger effect = lower value 1.01 | S. cerevisiae deletion strains, locus YJL134W, strain LCB3, stronger effect = lower value 1.01 | S. cerevisiae deletion strains, locus YJL168C, strain set2, stronger effect = lower value 1 | S. cerevisiae deletion strains, locus YJL187C, strain SWE1 (second series), stronger effect = lower value 1 | S. cerevisiae deletion strains, locus YJR043C, strain POL32, stronger effect = lower value 0.987 | S. cerevisiae deletion strains, locus YJR075W, strain HOC1, stronger effect = lower value 1.02 | S. cerevisiae deletion strains, locus YKL009W, strain mrt4, stronger effect = lower value 1.02 | S. cerevisiae deletion strains, locus YKL068W, stronger effect = lower value 0.993 | S. cerevisiae deletion strains, locus YKL085W, strain MDH1 (second series), stronger effect = lower value 0.982 | S. cerevisiae deletion strains, locus YKL085W, strain MDH1, stronger effect = lower value 0.982 | S. cerevisiae deletion strains, locus YKL190W, strain CNB1, stronger effect = lower value 1.03 | S. cerevisiae deletion strains, locus YKR001C, strain vps1, stronger effect = lower value 0.944 | S. cerevisiae deletion strains, locus YLR039C, strain RIC1, stronger effect = lower value 0.901 | S. cerevisiae deletion strains, locus YLR058C, strain SHM2, stronger effect = lower value 1.01 | S. cerevisiae deletion strains, locus YLR102C, strain apc9, stronger effect = lower value 1 | S. cerevisiae deletion strains, locus YLR262C, strain YPT6, stronger effect = lower value 0.913 | S. cerevisiae deletion strains, locus YLR268W, strain sec22, stronger effect = lower value 0.983 | S. cerevisiae deletion strains, locus YLR330W, strain CHS5, stronger effect = lower value 1.01 | S. cerevisiae deletion strains, locus YLR342W, strain FKS1 (second series), stronger effect = lower value 0.966 | S. cerevisiae deletion strains, locus YLR371W, strain rom2, stronger effect = lower value 1 | S. cerevisiae deletion strains, locus YLR418C, strain cdc73, stronger effect = lower value 0.891 | S. cerevisiae deletion strains, locus YML016C, strain PPZ1, stronger effect = lower value 1.02 | S. cerevisiae deletion strains, locus YML032C, strain rad52, stronger effect = lower value 1 | S. cerevisiae deletion strains, locus YML124C, strain tub3, stronger effect = lower value 0.995 | S. cerevisiae deletion strains, locus YMR078C, strain ctf18, stronger effect = lower value 1 | S. cerevisiae deletion strains, locus YMR223W, strain ubp8, stronger effect = lower value 0.992 | S. cerevisiae deletion strains, locus YMR263W, strain SAP30, stronger effect = lower value 1 | S. cerevisiae deletion strains, locus YMR307W, strain GAS1, stronger effect = lower value 0.858 | S. cerevisiae deletion strains, locus YNL067W, strain RPL9B, stronger effect = lower value 1 | S. cerevisiae deletion strains, locus YNL128W, strain TEP1, stronger effect = lower value 1.03 | S. cerevisiae deletion strains, locus YNL153C, strain GIM3, stronger effect = lower value 1.02 | S. cerevisiae deletion strains, locus YNL233W, strain BNI4, stronger effect = lower value 1.02 | S. cerevisiae deletion strains, locus YNL250W, strain rad50, stronger effect = lower value 0.974 | S. cerevisiae deletion strains, locus YNL271C, strain bni1, stronger effect = lower value 0.991 | S. cerevisiae deletion strains, locus YNL298W, strain CLA4, stronger effect = lower value 0.999 | S. cerevisiae deletion strains, locus YNL307C, strain MCK1, stronger effect = lower value 0.932 | S. cerevisiae deletion strains, locus YNL322C, strain KRE1, stronger effect = lower value 1.01 | S. cerevisiae deletion strains, locus YNR052C, strain pop2, stronger effect = lower value 0.989 | S. cerevisiae deletion strains, locus YOL006C, strain TOP1, stronger effect = lower value 0.991 | S. cerevisiae deletion strains, locus YOL012C, strain htz1 0.735 | S. cerevisiae deletion strains, locus YOL147C, strain pex11, stronger effect = lower value 0.994 | S. cerevisiae deletion strains, locus YOR061W, strain CKA2, stronger effect = lower value 1.02 | S. cerevisiae deletion strains, locus YOR069W, strain VPS5, stronger effect = lower value 1.01 | S. cerevisiae deletion strains, locus YOR136W, strain idh2, stronger effect = lower value 0.997 | S. cerevisiae deletion strains, locus YOR144C, strain elg1, stronger effect = lower value 1 | S. cerevisiae deletion strains, locus YOR184W, strain ser1, stronger effect = lower value 0.986 | S. cerevisiae deletion strains, locus YOR316C, strain cot1, stronger effect = lower value 1 | S. cerevisiae deletion strains, locus YPL055C, strain LGE1, stronger effect = lower value 0.991 | S. cerevisiae deletion strains, locus YPL241C, strain CIN2, stronger effect = lower value 1.01 | S. cerevisiae deletion strains, locus YPR119W, strain clb2, stronger effect = lower value 0.999 | S. cerevisiae deletion strains, locus YPR141C, strain kar3, stronger effect = lower value 0.979 | S. cerevisiae deletion strains, locus YPR163C, strain tif3, stronger effect = lower value 0.994 | S. cerevisiae deletion strains, locus YPR167C, strain met16, stronger effect = lower value 0.996 | S. cerevisiae deletion strains, strain wtn01, stronger effect = lower value 0.984 | S. cerevisiae strains, strain wild type, stronger effect = lower value 1.01
